Legend:
Assay in all cases: growth AUC relative to DMSO control (median of replicates) (fraction); higher = more growth (less inhibition), active = hit call of the paper
Settings in all cases: 20 µM; 24 h;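 active = AUC reduced over 20% with Padj below 0.05 in at least 2 of 3 replicates; inactive = otherwise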
[1] = test system: Akkermansia muciniphila
Procedure, shortened: (§1)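 Gut bacterial monocultures were grown anaerobically at 37 °C in mGAM, starting at OD600 0.05, with 20 µM compound (1% DMSO) in round-bottom 96-well plates under pierced gas-permeable seals. OD600 was read hourly for 24 h. Area under the growth curve (minimum OD set to 0) was normalised to the plate median of DMSO controls, or to row and column medians on the industrial chemical plate. The value is the median of three biological replicates grown on separate days.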

[2] = test system: Bacteroides caccae
Procedure, shortened: as §1

[3] = test system: Bacteroides clarus
Procedure, shortened: as §1

[4] = test system: Bacteroides dorei
Procedure, shortened: as §1

[5] = test system: Bacteroides stercoris
Procedure, shortened: as §1

[6] = test system: Bacteroides thetaiotaomicron
Procedure, shortened: as §1

[7] = test system: Bacteroides uniformis
Procedure, shortened: as §1

[8] = test system: Bifidobacterium longum subsp. longum
Procedure, shortened: as §1

[9] = test system: Clostridium difficile
Procedure, shortened: as §1

[10] = test system: Collinsella aerofaciens
Procedure, shortened: as §1

[11] = test system: Coprococcus comes
Procedure, shortened: as §1

[12] = test system: Escherichia coli ED1a
Procedure, shortened: as §1

[13] = test system: Escherichia coli IAI1
Procedure, shortened: as §1

[14] = test system: Eubacterium rectale
Procedure, shortened: as §1

[15] = test system: Fusobacterium nucleatum subsp. animalis
Procedure, shortened: as §1

[16] = test system: Lactobacillus gasseri
Procedure, shortened: as §1

[17] = test system: Lactobacillus paracasei
Procedure, shortened: as §1

[18] = test system: Odoribacter splanchnicus
Procedure, shortened: as §1

[19] = test system: Parabacteroides distasonis
Procedure, shortened: as §1

[20] = test system: Parabacteroides merdae
Procedure, shortened: as §1

| Structure (SMILES) | growth AUC [1] | growth AUC [2] | growth AUC [3] | growth AUC [4] | growth AUC [5] | growth AUC [6] | growth AUC [7] | growth AUC [8] | growth AUC [9] | growth AUC [10] | growth AUC [11] | growth AUC [12] | growth AUC [13] | growth AUC [14] | growth AUC [15] | growth AUC [16] | growth AUC [17] | growth AUC [18] | growth AUC [19] | growth AUC [20] |
| --- | --- | --- | --- | --- | --- | --- | --- | --- | --- | --- | --- | --- | --- | --- | --- | --- | --- | --- | --- | --- |
| COC(=O)c1ccc(I)cc1S(=O)(=O)[N-]C(=O)Nc1nc(C)nc(OC)n1.[Na+] | 1.25 (inactive) | 0.901 (inactive) | 0.992 (inactive) | 0.933 (inactive) | 1.01 (inactive) | 1.06 (inactive) | 0.941 (inactive) | 1.01 (inactive) | 0.991 (inactive) | 0.977 (inactive) | 0.947 (inactive) | 1.02 (inactive) | 0.948 (inactive) | 1.07 (inactive) | 1.14 (inactive) | 0.919 (inactive) | 0.969 (inactive) | 1.07 (inactive) | 0.95 (inactive) | 1.01 (inactive) |
| CN(C)C=O | 1.08 (inactive) | 0.991 (inactive) | 1.05 (inactive) | 0.936 (inactive) | 1.05 (inactive) | 1.01 (inactive) | 1.05 (inactive) | 1.13 (inactive) | 0.999 (inactive) | 1.01 (inactive) | 1.04 (inactive) | 1.03 (inactive) | 1.03 (inactive) | 0.998 (inactive) | 1.11 (inactive) | 1.01 (inactive) | 1.03 (inactive) | 1.05 (inactive) | 0.998 (inactive) | 1.02 (inactive) |
| COc1nc(N)nc(C(F)(F)F)n1 | 0.945 (inactive) | 0.985 (inactive) | 0.992 (inactive) | 1.01 (inactive) | 0.988 (inactive) | 0.985 (inactive) | 1.01 (inactive) | 1.04 (inactive) | 1.03 (inactive) | 1.02 (inactive) | 1.05 (inactive) | 0.998 (inactive) | 1 (inactive) | 0.958 (inactive) | 1.04 (inactive) | 1.08 (inactive) | 0.964 (inactive) | 1.01 (inactive) | 1.03 (inactive) | 1.02 (inactive) |
| CCNc1nc(NCC)nc(OC)n1 | 0.914 (inactive) | 1.02 (inactive) | 1.02 (inactive) | 1 (inactive) | 1.01 (inactive) | 0.967 (inactive) | 0.992 (inactive) | 0.957 (inactive) | 1 (inactive) | 0.992 (inactive) | 1.05 (inactive) | 1.03 (inactive) | 0.975 (inactive) | 1 (inactive) | 1.01 (inactive) | 0.921 (inactive) | 0.977 (inactive) | 1.01 (inactive) | 1.04 (inactive) | 1 (inactive) |
| CCOCOc1ccc(C(=O)Nc2cccc(Cl)c2Cl)cc1 | 1.04 (inactive) | 0.855 (inactive) | 0.881 (inactive) | 0.972 (inactive) | 0.836 (inactive) | 0.884 (inactive) | 0.912 (inactive) | 0.907 (inactive) | 1.02 (inactive) | 0.956 (inactive) | 0.977 (inactive) | 0.977 (inactive) | 0.953 (inactive) | 0.961 (inactive) | 0.901 (inactive) | 1.05 (inactive) | 0.985 (inactive) | 0.975 (inactive) | 0.976 (inactive) | 0.961 (inactive) |
| CCCCOCCOC(=O)COc1nc(Cl)c(Cl)cc1Cl | 1.02 (inactive) | 0.954 (inactive) | 0.956 (inactive) | 0.948 (inactive) | 0.995 (inactive) | 0.963 (inactive) | 0.928 (inactive) | 0.934 (inactive) | 0.979 (inactive) | 0.977 (inactive) | 0.982 (inactive) | 0.994 (inactive) | 0.973 (inactive) | 1.02 (inactive) | 0.984 (inactive) | 0.917 (inactive) | 0.962 (inactive) | 1.09 (inactive) | 0.978 (inactive) | 0.956 (inactive) |
| c1ccc2c(c1)-c1cccc3c1c-2cc1ccccc13 | 0.981 (inactive) | 1.05 (inactive) | 1.03 (inactive) | 1.04 (inactive) | 1.08 (inactive) | 1.02 (inactive) | 1.03 (inactive) | 1.06 (inactive) | 1.02 (inactive) | 1.01 (inactive) | 1.01 (inactive) | 0.985 (inactive) | 1.01 (inactive) | 1.03 (inactive) | 1.08 (inactive) | 1.02 (inactive) | 0.998 (inactive) | 1.07 (inactive) | 1.31 (inactive) | 1.05 (inactive) |
| CCC/C(=N\OCC(C)Oc1ccc(Cl)cc1)C1=C(O)CC(C2CCCSC2)CC1=O (stereo not given) | 0.924 (inactive) | 0.949 (inactive) | 0.958 (inactive) | 1 (inactive) | 0.843 (inactive) | 0.901 (inactive) | 0.939 (inactive) | 0.91 (inactive) | 1.02 (inactive) | 0.973 (inactive) | 0.979 (inactive) | 0.98 (inactive) | 0.987 (inactive) | 0.906 (inactive) | 0.913 (inactive) | 1.02 (inactive) | 0.706 (inactive) | 1.07 (inactive) | 0.885 (inactive) | 0.938 (inactive) |
| CCCCOC(=O)C(C)Oc1ccc(Oc2ccc(C(F)(F)F)cn2)cc1 (stereo not given) | 1.13 (inactive) | 1.01 (inactive) | 0.977 (inactive) | 0.951 (inactive) | 1.08 (inactive) | 0.959 (inactive) | 0.891 (inactive) | 0.681 (active) | 1.01 (inactive) | 0.963 (inactive) | 0.987 (inactive) | 1.02 (inactive) | 1.01 (inactive) | 1.09 (inactive) | 0.997 (inactive) | 0.914 (inactive) | 0.985 (inactive) | 1.02 (inactive) | 0.768 (inactive) | 0.961 (inactive) |
| CC(C)CCCCCCc1ccc(O)cc1 | 0.981 (inactive) | 1.03 (inactive) | 1.03 (inactive) | 1.01 (inactive) | 0.923 (inactive) | 0.992 (inactive) | 0.965 (inactive) | 1.03 (inactive) | 1.07 (inactive) | 0.979 (inactive) | 1.01 (inactive) | 1.02 (inactive) | 1.01 (inactive) | 0.879 (inactive) | 1.16 (inactive) | 0.948 (inactive) | 1.03 (inactive) | 1.05 (inactive) | 1.02 (inactive) | 0.968 (inactive) |
| O=c1cc(Cl)[nH]nc1-c1ccccc1 | 0.833 (inactive) | 1.01 (inactive) | 0.967 (inactive) | 1.05 (inactive) | 0.777 (inactive) | 1.02 (inactive) | 1.01 (inactive) | 0.954 (inactive) | 1.07 (inactive) | 0.983 (inactive) | 0.973 (inactive) | 0.956 (inactive) | 0.954 (inactive) | 0.939 (inactive) | 0.995 (inactive) | 0.992 (inactive) | 0.748 (inactive) | 1.02 (inactive) | 1.02 (inactive) | 0.982 (inactive) |
| Nc1ccc(S(=O)(=O)Nc2cnc3ccccc3n2)cc1 | 0.923 (inactive) | 1.01 (inactive) | 0.99 (inactive) | 1.02 (inactive) | 1.01 (inactive) | 0.946 (inactive) | 0.984 (inactive) | 1.12 (inactive) | 0.975 (inactive) | 0.982 (inactive) | 0.996 (inactive) | 1 (inactive) | 0.975 (inactive) | 0.983 (inactive) | 0.936 (inactive) | 1.03 (inactive) | 0.887 (inactive) | 1.01 (inactive) | 1.01 (inactive) | 0.97 (inactive) |
| CC(C)([CH2][Sn]([CH2]C(C)(C)c1ccccc1)([CH2]C(C)(C)c1ccccc1)[O][Sn]([CH2]C(C)(C)c1ccccc1)([CH2]C(C)(C)c1ccccc1)[CH2]C(C)(C)c1ccccc1)c1ccccc1 | 1.07 (inactive) | 0.969 (inactive) | 1.01 (inactive) | 0.989 (inactive) | 0.969 (inactive) | 1.02 (inactive) | 0.993 (inactive) | 1.02 (inactive) | 0.956 (inactive) | 1.01 (inactive) | 0.98 (inactive) | 0.999 (inactive) | 0.978 (inactive) | 0.998 (inactive) | 1.03 (inactive) | 0.963 (inactive) | 0.988 (inactive) | 1.06 (inactive) | 1.04 (inactive) | 0.954 (inactive) |
| COc1cc(OC)nc(NC(=O)NS(=O)(=O)Nc2ccccc2C(=O)C2CC2)n1 | 0.985 (inactive) | 0.988 (inactive) | 0.943 (inactive) | 0.963 (inactive) | 0.983 (inactive) | 0.961 (inactive) | 0.915 (inactive) | 0.961 (inactive) | 1.01 (inactive) | 0.997 (inactive) | 0.952 (inactive) | 1 (inactive) | 0.978 (inactive) | 0.807 (inactive) | 0.97 (inactive) | 1.07 (inactive) | 1.01 (inactive) | 0.963 (inactive) | 0.964 (inactive) | 0.913 (inactive) |
| CCc1nc2ncnn2c(N)c1CCCC(=O)O.Cl | 1.12 (inactive) | 0.907 (inactive) | 1.03 (inactive) | 1 (inactive) | 1.14 (inactive) | 0.985 (inactive) | 1.02 (inactive) | 1.01 (inactive) | 1.04 (inactive) | 1 (inactive) | 1.02 (inactive) | 1.02 (inactive) | 1.05 (inactive) | 1.07 (inactive) | 1.13 (inactive) | 0.975 (inactive) | 1.1 (inactive) | 0.952 (inactive) | 0.991 (inactive) | 0.997 (inactive) |
